# From publication PMC11062922 (Nature Chemical Biology, 2023)
# Read-outs that look alike come from different tables or passages of the source.
# Columns and labels:
# Design in all cases: species or system human, MV4-11 + K-562 + COLO205 + SK-N-BE2 + OVCAR-8
# CSNK1D = details: read-out: apparent Kd, n = 1
# CSNK1E = details: read-out: apparent Kd, n = 1
# IARS = details: read-out: apparent Kd; compound concentrations:100 nM and 1000 nM (sheet 'Samples'); n = 1
# MAPK14 = details: read-out: apparent Kd, n = 1
# NQO1 = details: read-out: apparent Kd; compound concentrations:100 nM and 1000 nM (sheet 'Samples'); n = 1
# CSNK1A1 = details: read-out: apparent Kd, compound concentrations: 100 nM and 1000 nM (sheet 'Samples'), n = 1
# MYLK3 = details: read-out: apparent Kd; compound concentrations: 100 nM and 1000 nM (sheet 'Samples'), CATDS: 0.254967092830167; n = 1
# PKN2 = details: read-out: apparent Kd; compound concentrations: 100 nM and 1000 nM (sheet 'Samples'), CATDS: 0.232185519076441; n = 1
# TP53RK = details: read-out: apparent Kd; compound concentrations: 100 nM and 1000 nM (sheet 'Samples'), CATDS: 0.27535936863047; n = 1
# DDR1 = details: read-out: apparent Kd; compound concentrations: 100 nM and 1000 nM (sheet 'Samples'), CATDS: 5.0291994189884899E-2; n = 1
# DDR2 = details: read-out: apparent Kd; compound concentrations: 100 nM and 1000 nM (sheet 'Samples'), CATDS: 3.5910243594836001E-2; n = 1
# GAK = details: read-out: apparent Kd; compound concentrations: 100 nM and 1000 nM (sheet 'Samples'), CATDS: 5.4860090777902201E-2; n = 1
# MAPK10 = details: read-out: apparent Kd; compound concentrations: 100 nM and 1000 nM (sheet 'Samples'), CATDS: 6.8740436071955194E-2; n = 1
# MAPK11 = details: read-out: apparent Kd; compound concentrations: 100 nM and 1000 nM (sheet 'Samples'), CATDS: 3.4840518040238501E-2; n = 1
# MAPK8 = details: read-out: apparent Kd; compound concentrations: 100 nM and 1000 nM (sheet 'Samples'), CATDS: 4.6835981276276903E-2; n = 1
# MAPK9 = details: read-out: apparent Kd; compound concentrations: 100 nM and 1000 nM (sheet 'Samples'), CATDS: 9.88487925087526E-2; n = 1
# MAPKAPK2 = details: read-out: apparent Kd; compound concentrations: 100 nM and 1000 nM (sheet 'Samples'), CATDS: 7.0385751931635404E-2; n = 1
# PIK3CA = details: read-out: apparent Kd; compound concentrations: 100 nM and 1000 nM (sheet 'Samples'), CATDS: 4.2523993136959801E-2; n = 1
# PIK3CD = details: read-out: apparent Kd; compound concentrations: 100 nM and 1000 nM (sheet 'Samples'), CATDS: 5.28736711934766E-2; n = 1
# PRKD2 = details: read-out: apparent Kd; compound concentrations: 100 nM and 1000 nM (sheet 'Samples'), CATDS: 3.2417406243743098E-2; n = 1
# PRKD3 = details: read-out: apparent Kd; compound concentrations: 100 nM and 1000 nM (sheet 'Samples'), CATDS: 3.0540590804978299E-2; n = 1
# RIPK2 = details: read-out: apparent Kd; compound concentrations: 100 nM and 1000 nM (sheet 'Samples'), CATDS: 3.5796504024636501E-2; n = 1
# TNIK = details: read-out: apparent Kd; compound concentrations: 100 nM and 1000 nM (sheet 'Samples'), CATDS: 3.1361492555590703E-2; n = 1
# CLK4 = details: read-out: apparent Kd, n = 1
# CSNK2A1;CSNK2A3 = details: read-out: apparent Kd; compound concentrations:100 nM and 1000 nM (sheet 'Samples'); n = 1
# FER = details: read-out: apparent Kd, n = 1
# FES = details: read-out: apparent Kd; compound concentrations:100 nM and 1000 nM (sheet 'Samples'); n = 1
# GRK6 = details: read-out: apparent Kd; compound concentrations:100 nM and 1000 nM (sheet 'Samples'); n = 1
# IGF1R = details: read-out: apparent Kd, compound concentrations: 100 nM and 1000 nM (sheet 'Samples'), n = 1
# INSR = details: read-out: apparent Kd, n = 1
# PIM1 = details: read-out: apparent Kd; compound concentrations:100 nM and 1000 nM (sheet 'Samples'); n = 1
# PIM2 = details: read-out: apparent Kd; compound concentrations:100 nM and 1000 nM (sheet 'Samples'); n = 1
# TNK1 = details: read-out: apparent Kd; compound concentrations:100 nM and 1000 nM (sheet 'Samples'); n = 1
# CLK1 = details: read-out: apparent Kd; compound concentrations: 100 nM and 1000 nM (sheet 'Samples'), CATDS: 0.27992821641946602; n = 1
# PLK1 = details: read-out: apparent Kd; compound concentrations: 100 nM and 1000 nM (sheet 'Samples'), CATDS: 0.14661258796571799; n = 1
# [1] = compound concentrations:100 nM and 1000 nM (sheet 'Samples')
structure (smiles),measurement,setting,value
Fc1ccc(-c2ncn(C3CCNCC3)c2-c2ccnc(Oc3ccc(Oc4ccccc4)cc3)n2)cc1 [SB-245392],potency estimated from few doses,CSNK1D; [1],616 nM
same,potency estimated from few doses,CSNK1E; [1],1200 nM
same,potency estimated from few doses,IARS,2110 nM
same,potency estimated from few doses,MAPK14; [1],571 nM
same,potency estimated from few doses,NQO1,1710 nM
Cc1ccc(-c2cc3c(NC(=O)C4CC4)ncnc3o2)cc1 [GW819230X],potency estimated from few doses,CSNK1A1; CATDS: 0.241580521879566,2130 nM
same,potency estimated from few doses,MYLK3,1910 nM
same,potency estimated from few doses,PKN2,2320 nM
same,potency estimated from few doses,TP53RK,1650 nM
CCNc1nccc(-c2c(-c3ccc(F)cc3)ncn2C2CCN(C)CC2)n1 [SB-226605],potency estimated from few doses,CSNK1A1; CATDS: 6.4218500177313606E-2,54.1 nM
same,potency estimated from few doses,"CSNK1D; compound concentrations: 100 nM and 1000 nM (sheet 'Samples'), CATDS: 0.15961937746466701",6.16 nM
same,potency estimated from few doses,"CSNK1E; compound concentrations: 100 nM and 1000 nM (sheet 'Samples'), CATDS: 8.6582359742075399E-2",24.7 nM
same,potency estimated from few doses,DDR1,116 nM
same,potency estimated from few doses,DDR2,495 nM
same,potency estimated from few doses,GAK,87 nM
same,potency estimated from few doses,MAPK10,44.8 nM
same,potency estimated from few doses,MAPK11,589 nM
same,potency estimated from few doses,"MAPK14; compound concentrations: 100 nM and 1000 nM (sheet 'Samples'), CATDS: 0.16984831376033699",5.38 nM
same,potency estimated from few doses,MAPK8,150 nM
same,potency estimated from few doses,MAPK9,18 nM
same,potency estimated from few doses,MAPKAPK2,42 nM
same,potency estimated from few doses,PIK3CA,220 nM
same,potency estimated from few doses,PIK3CD,98.1 nM
same,potency estimated from few doses,PRKD2,939 nM
same,potency estimated from few doses,PRKD3,1520 nM
same,potency estimated from few doses,RIPK2,504 nM
same,potency estimated from few doses,TNIK,1210 nM
COc1cc2c(cc1Nc1nc(Nc3ccsc3C(N)=O)c3cc[nH]c3n1)N(C(=O)CN(C)C)CCC2(C)C [GSK2163632A],potency estimated from few doses,CLK4; [1],1180 nM
same,potency estimated from few doses,CSNK2A1;CSNK2A3,1950 nM
same,potency estimated from few doses,FER; [1],82.7 nM
same,potency estimated from few doses,FES,212 nM
same,potency estimated from few doses,GRK6,2050 nM
same,potency estimated from few doses,IGF1R; CATDS: 0.29362976208520802,22 nM
same,potency estimated from few doses,INSR; [1],6.22 nM
same,potency estimated from few doses,PIM1,647 nM
same,potency estimated from few doses,PIM2,1920 nM
same,potency estimated from few doses,TNK1,599 nM
CNC(=O)c1ncccc1Nc1nc(Nc2cc3c(cc2OC)CCCN3C(=O)CN(C)C)nc2[nH]ccc12 [GSK2220400A],potency estimated from few doses,CLK1,321 nM
same,potency estimated from few doses,"CLK4; compound concentrations: 100 nM and 1000 nM (sheet 'Samples'), CATDS: 0.21204627821104199",504 nM
same,potency estimated from few doses,"FER; compound concentrations: 100 nM and 1000 nM (sheet 'Samples'), CATDS: 0.14947425083021301",1020 nM
same,potency estimated from few doses,IGF1R; CATDS: 0.12946189122978499,1500 nM
same,potency estimated from few doses,"INSR; compound concentrations: 100 nM and 1000 nM (sheet 'Samples'), CATDS: 0.154401741124819",949 nM
same,potency estimated from few doses,PLK1,1070 nM
